From PubChem BioAssay (Tox21) come the findings set out here.

Values joined by “and” are separate entries in the source; they are usually repeats but may differ in a detail not shown here. Equal entries are not always repeated. Inconclusive results are not listed. Where a call stands in place of a potency, no number is given. Active and inactive are the calls of the source. The call rests on the fitted dose curve.
Potency means the concentration at half of the fitted maximal effect.

The experiment in a line: qHTS assay to identify small molecule antagonists of the sonic hedgehog signaling (Shh) pathway (AID 1259369). Further: nearly all actives have a fitted effect of over 45% in size. As to conditions: NIH/3T3 Gli1-Luc reporter, Shh antagonist, luminescence 24 h; series mostly up to 92.4 µM. In a few lines:
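Stable Gli1-Luc reporter NIH/3T3 clone; quantitative HTS in stimulated mode with conditioned medium. Luminescence measured after 24hr compound treatment at 37 C.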
On the technique in general: qHTS replaces the single test concentration by a dilution series.
`N#CCCCCC#N`: the Potency entry is “inactive”.
With `Clc1ccc(C(Cl)(Cl)Cl)cc1`, the Potency entry was “inactive”.
As for `O=[N+]([O-])c1ccc(Cl)c([N+](=O)[O-])c1`, the Potency is 1.1 µM (active) and 6.86 µM (active).
For `CCCCOCC1CO1` (stereo not drawn) the value was “inactive”; for `O=S(=O)(O)C(F)(F)C(F)(F)C(F)(F)C(F)(F)C(F)(F)C(F)(F)C(F)(F)C(F)(F)F`, “inactive”.
For `CNC(=S)S` the value was “inactive”.
The figure for `C[C@]12CCC(=O)C=C1CC[C@@H]1[C@@H]2CC[C@@]2(C)[C@H]1CC[C@]2(C)O` is 6.16 µM (active); for `Cl` it is “inactive”; for `Nc1ccc([N+](=O)[O-])cc1N` it is 2.43 µM (active).
`CCOP(=S)(OCC)SCSC(C)(C)C`: the Potency entry is “inactive”.
As to `C=CC(=O)OCC(CC)(COC(=O)C=C)COC(=O)C=C`, the Potency was 2.23 µM (active) and 3.06 µM (active).
Turning to `CCCCC(C#N)(Cn1cncn1)c1ccc(Cl)cc1` (stereo not drawn), the Potency result is “inactive”.
For `C[N+](C)(C)CC(=O)O` the value was “inactive”; for `CS(=O)(=O)NC(=O)c1cc(Oc2ccc(C(F)(F)F)cc2Cl)ccc1[N+](=O)[O-]`, “inactive”; for `CC(C)=CC1C(C(=O)OCN2C(=O)C3=C(CCCC3)C2=O)C1(C)C` (stereo not drawn), “inactive”.
For `ClC(Cl)=C(Cl)C(Cl)=C(Cl)Cl`, the Potency result was “inactive”.
For `COP(=S)(OC)Oc1ccc(S(=O)(=O)N(C)C)cc1` the value was “inactive”; for `CCCCOCCOC(C)=O`, “inactive”.
As for `CC(C)(c1ccccc1)c1ccc(O)c(C(C)(C)c2ccccc2)c1`, the Potency is 30.4 µM (active) and 13.7 µM (active).
For `NN=C(N)N` the value was “inactive”.
Regarding `ClCC(Cl)CCl`, the Potency result was “inactive”.
Take `C[N+](C)(C)C`: the Potency entry was “inactive”.
Take `CC(C)(C#N)N=NC(C)(C)C#N`: the Potency entry is “inactive”.
